Source: PubChem BioAssay (National Center for Advancing Translational Sciences (NCATS))
Pf growth 96h: inhibits malaria parasite growth, 96 h. P. falciparum luciferase reporter growth, 96 h. Potency, µM (highest dose often 28.7 µM), for the others: top-dose activity change, negative = inhibition, hits mostly inhibitors. hit rate 6.9% among 320,000. AID 504834; also: potency is read from the fitted curve at half-maximal effect; % is scaled to controls: 0 for no effect and ±100 for the full control effect
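Plates of compound plus infected erythrocytes (2% hematocrit, 0.05% parasitemia final) incubate 96 hours, 37 C, 5% CO2. Detection reagent added; reduced luminescence from the parasites' luciferase reporter flags inhibition.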
CHX counter: affects cycloheximide protein synthesis inhibition readout, counter-screen; cell reporter, cycloheximide protein synthesis inhibition counterscreen; max response, %; hit rate 12% among 300,000; AID 2314; in the data active = max response mostly above about 13%, no sharp cut-off; inactive = mostly below about 14%; also: read at 38.3 µM for the half of the compounds with a filed dose; 0% is about no effect
Shiga toxin inh: Shiga toxin inhibition; AID 2315; hit rate 9.2% among 290,000; Vero cells, Shiga toxin protein synthesis inhibition reporter; inhibition, % at 38.7 µM; in the data active = inhibition mostly above about 28%, no sharp cut-off; inactive = mostly below about 43%; also: 0% is about no effect
SARS PLpro yeast: inhibitors of SARS-CoV papain-like protease in yeast. S. cerevisiae expressing SARS-CoV PLpro, growth rescue. Potency, µM (highest dose often 32.9 µM), for the others: at the highest dose activity, positive = growth rescue, most hits filed as activators. hit rate 0.19% among 330,000. AID 485353; calls by dose curve; also: potency is read from the fitted curve at half-maximal effect; 0% is about no effect; nearly all actives have a fitted effect of over 55% in size
NS1 inh: inhibitors of influenza NS1 protein function; Potency, µM (doses to about 46.1 µM), inactives show at the top dose activity, positive = more growth; hit rate 0.4% among 270,000; AID 2326; calls by dose curve; also: potency is read from the fitted curve at half-maximal effect; actives are rising curves; nearly all actives have a fitted effect of over 50% in size
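Read-out: OD600 growth recovery of NS1-expressing budding yeast. Cells grown overnight at 30C in -URA glucose medium, washed, resuspended and diluted 1:100 in 2% galactose assay medium, pH 6.0. Same strain lacking NS1 served as positive control.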
Pf growth 48h: inhibits P. falciparum growth in the first generation, 48 h; hit rate 5.9% among 310,000; P. falciparum luciferase growth in erythrocytes, 48 h; Potency, µM (series often up to 28.7 µM), without a hit: top-dose activity change, negative = inhibition, most hits filed as inhibitors; also: potency is read from the fitted curve at half-maximal effect; % is scaled to controls: 0 for no effect and ±100 for the full control effect
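Cell-based growth assay: transgenic P. falciparum expressing firefly luciferase, cultured in red cells within RPMI 1640 containing 0.5% w/v Albumax, 24 mM bicarbonate and gentamycin. A drop in luciferase activity indicates inhibition.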
Active calls of the source: *; ! = a repeat was not active. Most compounds without a hit are left out; they make up all but 21% or so of the library. Unless noted, calls follow the shape of the dose curve; as a rule, active = well fitted inhibition curve with a large enough effect; inconclusive = small, poorly fitted or top-dose-only effect, or another doubt; inactive = no such curve, though single readings can be large or run the other way.

O=C1C(=O)N(CCCc2ccccc2)c2ccccc21 was read as Pf growth 96h 10µM*, CHX counter 7, Shiga toxin inh 3, SARS PLpro yeast -12%, NS1 inh 1% and Pf growth 48h inconclusive.
`COc1ccc(C/C(N)=N/OC(=O)c2cccc([N+](=O)[O-])c2)cc1` gave Pf growth 96h -4%, CHX counter 6, Shiga toxin inh -10, SARS PLpro yeast -77%, NS1 inh -36% and Pf growth 48h inconclusive.
Screening C=CCn1c(-c2ccc([N+](=O)[O-])cc2)n[nH]c1=S returned Pf growth 96h 2.3µM*, CHX counter -7, Shiga toxin inh -11, SARS PLpro yeast 9%, NS1 inh 21% and Pf growth 48h 2%.
`CC(=O)N1c2ccc(S(=O)(=O)NCC3CCC(C(=O)N4CCCCC4)CC3)cc2CC1C` (configuration not stated) gave Pf growth 96h 2%, CHX counter -4, Shiga toxin inh 21, SARS PLpro yeast 2%, NS1 inh -8% and Pf growth 48h -14%.
CCOc1ccc(/C=N/NC(=O)c2ccc(CSc3nc4ccccc4[nH]3)cc2)cc1 was read as Pf growth 96h 0%, CHX counter 21*, Shiga toxin inh 43*, SARS PLpro yeast -6%, NS1 inh inconclusive and Pf growth 48h 6%.
Screening C/C(=N\NC(=O)c1c([N+](=O)[O-])c(C)nn1C)c1ccc(NC(=O)c2ccc(C)o2)cc1 returned Pf growth 96h 76%, CHX counter 25*, Shiga toxin inh 51*, SARS PLpro yeast -6%, NS1 inh 5% and Pf growth 48h 54%.
For COc1cc(S(=O)(=O)N(Cc2ccco2)C2CCCC2)ccc1-n1cnnn1 the results were Pf growth 96h 8%, CHX counter -4, Shiga toxin inh -7, SARS PLpro yeast -1%, NS1 inh -7% and Pf growth 48h inconclusive.
O=C(Cc1c(F)cccc1Cl)OCC(=O)N1CCc2ccccc21 was read as SARS PLpro yeast 0%.
`O=C(COc1ccc2ccccc2c1)N1CCN(C(=O)c2cccnc2)CC1` gave Pf growth 96h inconclusive, CHX counter 9, Shiga toxin inh -9, SARS PLpro yeast 4%, NS1 inh -15% and Pf growth 48h 0%.
O=C(O)c1ccccc1-c1ccccc1C(=O)Nc1cccc(-c2nc3ccccc3o2)c1 was read as Pf growth 96h 46%, CHX counter -1, Shiga toxin inh -6, SARS PLpro yeast 0%, NS1 inh 18% and Pf growth 48h 8%.
`O=c1oc2cc(Br)ccc2n1CSC1=NCCS1` gave Pf growth 96h -12%, CHX counter 34*, Shiga toxin inh 100*, SARS PLpro yeast -3%, NS1 inh -39% and Pf growth 48h inconclusive.
Screening O=C(O)CC(C(=O)O)n1nc(-c2ccccc2)cc1-c1ccccc1 (configuration not stated) returned Pf growth 96h 3%, CHX counter 39*, Shiga toxin inh 73, SARS PLpro yeast 1%, NS1 inh -29% and Pf growth 48h 72%.
Screening Cn1ncc(Br)c1C(=O)OCC(=O)Nc1nc(-c2ccccc2)cs1 returned Pf growth 96h 57%, CHX counter 19*, Shiga toxin inh 31*, SARS PLpro yeast -6%, NS1 inh 6% and Pf growth 48h 106%.
`CCCN1C/C(=C/c2cccc([N+](=O)[O-])c2)C(=O)/C(=C/c2cccc([N+](=O)[O-])c2)C1` gave Pf growth 96h inconclusive, CHX counter 19, Shiga toxin inh -7, SARS PLpro yeast -2%, NS1 inh 11% and Pf growth 48h 15µM*.
For Cn1cccc2[nH]c(=O)nc1-2 the results were Pf growth 96h 19%, CHX counter -3, Shiga toxin inh -4, SARS PLpro yeast 0%, NS1 inh 5% and Pf growth 48h 1%.
`CCOC(=O)c1c(/N=C/c2cc(C)ccc2O)sc2c1CCN(C)C2` gave Pf growth 96h inconclusive, CHX counter -4, Shiga toxin inh -4, SARS PLpro yeast -9%, NS1 inh -5% and Pf growth 48h -19%.
Screening COc1ccc(-n2ncc3c2CC(C)(C)CC3NC(=O)C2CCN(C(C)=O)CC2)cc1 (configuration not stated) returned Pf growth 96h 12%, CHX counter 19*, Shiga toxin inh 23*, SARS PLpro yeast 2%, NS1 inh -2% and Pf growth 48h -5%.
Cc1ccc(O)c(-c2cc(C(F)(F)F)[nH]n2)c1 was read as Pf growth 96h 15µM*, CHX counter -1, Shiga toxin inh -3, SARS PLpro yeast -4%, NS1 inh -37% and Pf growth 48h inconclusive.
